The assay can be described thus: HT29 colon tumor cell growth inhibition, primary screen, imaging, high content imaging, 72 h, CellTiter-Glo (AID 772).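 On condensed nuclei: condensed means nuclear area below control median minus 1.5 SD.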 The following applies: HCS imaging cell count, at 10 µM, stronger effect = higher value; for condensed nuclei: measured here: percent cells with condensed nuclei.
[1] abbreviates: measured here: ATP CellTiter-Glo viability.

The whole screen tested about 3,300 compounds, of which about 20 (0.6%) were called active. The sample holds actives, similar compounds and a random draw of the others, so the mix is not that of the screen.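 How the source made its calls: active means growth inhibition above 90%, meaning viable cell count cut by more than 90% versus vehicle controls; inactive means growth inhibition below 90%.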

In the case of `Cc1cc(=O)oc(C)c1C(=O)NCC1CCCO1` (configuration not stated), the growth inhibition was 13.8% (inactive) and the condensed nuclei was 7.86%. Under setting [1], the growth inhibition was 8.51%.

Consider `COc1ccc(CNc2oc(COc3ccc(Cl)cc3)nc2C#N)cc1`, for which the growth inhibition was 59% (inactive) and the condensed nuclei is 24.8%. For the same molecule, under setting [1], the growth inhibition was 54.4%.

In the case of `O=C(CCN1CCCCC1)Nc1cccc(Cl)c1`, the growth inhibition is 35% (inactive) and the condensed nuclei came out at 26.1%. The growth inhibition under setting [1] came out at 28.1%.

Turning to `CCOc1cccc(-c2nnc3sc(-c4ccco4)nn23)c1`, the growth inhibition is -51.8% (inactive) and the condensed nuclei was 2.36%. Besides, the growth inhibition under setting [1] is -46.9%.

`N/C(CCN1CCCCC1)=N/O`: the growth inhibition was 20.8% (inactive) and the condensed nuclei came to 6.52%. For the same molecule, under setting [1], the growth inhibition was 13.8%.

As for `COc1cccc(-c2nc(NCCN3CCOCC3)c3ccccc3n2)c1O`, the growth inhibition was 38% (inactive) and the condensed nuclei is 23.4%. Further, under setting [1], the growth inhibition is 86.2%.

With `COc1ccc2[nH]c(C)c(C(=O)CN3CCc4cc(OC)c(OC)cc4C3)c2c1`, the growth inhibition is -33.9% (inactive) and the condensed nuclei was determined as 2.58%. In addition, the growth inhibition under setting [1] is -14.6%.

On to `Clc1cccc(-c2nn3c(-c4cccc(Cl)c4)nnc3s2)c1`, for which the growth inhibition was -66.5% (inactive) and the condensed nuclei stood at 7.77%. Besides, the growth inhibition under setting [1] was -37.2%.

With `N#CC1=C(N)OC2=C(C(=O)CCC2)C1CCc1ccccc1` (configuration not stated), the growth inhibition is 12% (inactive) and the condensed nuclei turned out to be 5.15%. In addition, the growth inhibition under setting [1] is -15.7%.

In the case of `Cc1cc(=O)[nH]c(SCC(=O)c2ccccc2)c1C#N`, the growth inhibition is 27.9% (inactive) and the condensed nuclei amounted to 2.93%. Moreover, under setting [1], the growth inhibition is -16.6%.

For the molecule `Cc1cc(COc2ccccc2OCCN2CCN(C)CC2)no1`, the growth inhibition is 4.14% (inactive) and the condensed nuclei was 1.56%. For the same molecule, the growth inhibition under setting [1] is 10.2%.

In the case of `C=CCOC(=O)C(C#N)c1nc2ccccc2nc1N1CCN(c2ccccc2OCC)CC1` (configuration not stated), the growth inhibition is -8.05% (inactive) and the condensed nuclei was determined as 3.97%. The growth inhibition under setting [1] was -23.8%.

In the case of `CCCCSc1nc(N)c(C#N)c(-c2cccs2)c1C#N`, the growth inhibition is 95.4% (active) and the condensed nuclei was found to be 41.7%. In addition, under setting [1], the growth inhibition worked out at 86.1%.

Take `Cc1[nH]c2ccc(F)cc2c(=O)c1SC(F)(F)C(F)C(F)(F)F` (configuration not stated): the growth inhibition is -7.36% (inactive) and the condensed nuclei came to 1.61%. Also, the growth inhibition under setting [1] is -57.2%.

As for `CC(C)N=c1cc2n(-c3ccc(Cl)cc3)c3ccccc3nc-2cc1Nc1ccc(Cl)cc1`, the growth inhibition was 39.7% (inactive) and the condensed nuclei is 30.8%. In addition, the growth inhibition under setting [1] amounted to 87%.

On to `O=C(NC1CCCCC1)N1CCSC1=Nc1ccccc1`, for which the growth inhibition is 54.8% (inactive) and the condensed nuclei is 9.09%. Moreover, under setting [1], the growth inhibition was 12.5%.

In the case of `CCOC(=O)C1=C(N)n2c(s/c(=C\c3ccco3)c2=O)=C(C(=O)OC(C)C)C1c1ccco1` (configuration not stated), the growth inhibition was 50% (inactive) and the condensed nuclei worked out at 23.3%. Besides, under setting [1], the growth inhibition was -8.27%.

As for `N#Cc1nc(-c2cccs2)oc1NCc1ccc2c(c1)OCO2`, the growth inhibition is 48% (inactive) and the condensed nuclei is 3.78%. Under setting [1], the growth inhibition stood at 8.08%.

As for `Cc1nn2c(-c3ccc(Cl)cc3)nnc2s1`, the growth inhibition is 0.82% (inactive) and the condensed nuclei was 2%. For the same molecule, under setting [1], the growth inhibition is -46.2%.

As for `CO[C@H]1C[C@@H]2CC[C@@H](C)[C@@](O)(O2)C(=O)C(=O)N2CCCC[C@H]2C(=O)O[C@H]([C@H](C)C[C@@H]2CC[C@@H](O)[C@H](OC)C2)CC(=O)[C@H](C)C=C(C)[C@@H](O)[C@@H](OC)C(=O)[C@H](C)C[C@H](C)C=CC=CC=C1C`, the growth inhibition is 19.1% (inactive) and the condensed nuclei turned out to be 2.81%. The growth inhibition under setting [1] is -4.98%.

Regarding `CN1C(=O)N(c2ccccc2)C(Nc2nncs2)C1(C)C` (configuration not stated), the growth inhibition was -44.1% (inactive) and the condensed nuclei was determined as 5.92%. In addition, under setting [1], the growth inhibition was -46.4%.

In the case of `COn1c(SC2CCCCC2)nc2ccccc2c1=O`, the growth inhibition was 52.3% (inactive) and the condensed nuclei turned out to be 12.3%. The growth inhibition under setting [1] was 29.2%.

On to `CCN(CC)CCOC(=O)c1c(C)n(C)c2ccc(OC)cc12`, for which the growth inhibition was -57.1% (inactive) and the condensed nuclei came out at 3.82%. The growth inhibition under setting [1] is -23%.

Turning to `Cc1ccc(N2C(=O)C3ON(c4ccccc4)C(c4ccncc4)C3C2=O)c(C)c1` (configuration not stated), the growth inhibition is 10.2% (inactive) and the condensed nuclei came out at 8.14%. Moreover, the growth inhibition under setting [1] was 1.38%.

Consider `CCCOc1ccc(CSC(CC(=O)O)C(=O)O)cc1` (configuration not stated), for which the growth inhibition was -29% (inactive) and the condensed nuclei is 0.98%. Besides, under setting [1], the growth inhibition was -72.1%.

Take `O=C1CC(c2ccccc2)n2nc(NS(=O)(=O)c3ccccc3)nc2N1` (configuration not stated): the growth inhibition was 6.12% (inactive) and the condensed nuclei was 5.04%. Under setting [1], the growth inhibition was 25.8%.

As for `CCOC(=O)c1ccc(N=Cc2nc(-c3ccccc3)oc2OC(C)=O)cc1`, the growth inhibition was 6.56% (inactive) and the condensed nuclei amounted to 12.1%. Besides, under setting [1], the growth inhibition turned out to be -17.5%.

`COC(=O)NC(Nc1sc2c(c1C(N)=O)CCCC2)(C(=O)OC)C(F)(F)F` (configuration not stated): the growth inhibition was -86.9% (inactive) and the condensed nuclei was 3.2%. The growth inhibition under setting [1] was -40.6%.

On to `O=C1[C@@H]2[C@H](C(=O)N1n1cnnc1)[C@H]1C=C[C@@H]2C1`, for which the growth inhibition was -36.7% (inactive) and the condensed nuclei amounted to 7.85%. Besides, the growth inhibition under setting [1] was 4.74%.

Turning to `c1ccc(CN2CCN(c3ncnc4c3[nH]c3ccccc34)CC2)cc1`, the growth inhibition was 93.4% (active) and the condensed nuclei was 27.8%. In addition, the growth inhibition under setting [1] amounted to 88.4%.

On to `CCOC(=O)CC(=O)CSc1nc2c(cc1C#N)CCCCCC2`, for which the growth inhibition is -4.76% (inactive) and the condensed nuclei amounted to 6.69%. Moreover, the growth inhibition under setting [1] was -61.7%.

For `Cc1cc2c(c(=O)n1CC1CCCO1)C(c1ccc3c(c1)OCO3)C(C#N)=C(N)O2` (configuration not stated), the growth inhibition is -29.9% (inactive) and the condensed nuclei came out at 2.84%. The growth inhibition under setting [1] came to -39%.

Turning to `C=CCOC(=O)C1=C(C)OC(N)=C(C#N)C1c1ccoc1` (configuration not stated), the growth inhibition was 45.6% (inactive) and the condensed nuclei worked out at 6.32%. Also, the growth inhibition under setting [1] was 21.7%.

Consider `CC1CCN(c2oc(-c3ccccc3Cl)nc2C#N)CC1`, for which the growth inhibition was 39.9% (inactive) and the condensed nuclei came to 4.72%. For the same molecule, the growth inhibition under setting [1] is -1.14%.

For the molecule `Cc1ccc2[nH]c3c(N4CCOCC4)ncnc3c2c1`, the growth inhibition is -53.8% (inactive) and the condensed nuclei came to 5.07%. The growth inhibition under setting [1] is -45.3%.

As to `Cc1onc(-c2ccccc2Cl)c1C(=O)N1CCN(c2nc3ccccc3s2)CC1`, the growth inhibition is 55.9% (inactive) and the condensed nuclei was determined as 7.24%. The growth inhibition under setting [1] was determined as 62.8%.

For the molecule `CC1(C)Cc2c(C#N)c(SCCOc3ccccc3)nc(N3CCOCC3)c2CO1`, the growth inhibition was -23.3% (inactive) and the condensed nuclei came out at 0.88%. Further, the growth inhibition under setting [1] turned out to be -59.6%.

Take `Clc1ccc(-n2ncc3c(NCc4cccs4)ncnc32)cc1`: the growth inhibition is -12.9% (inactive) and the condensed nuclei stood at 2.28%. The growth inhibition under setting [1] is -9.82%.

As for `Cc1ccc(-n2c(=O)c3c4c(sc3n3c(C)nnc23)COC(C(C)C)C4)cc1` (configuration not stated), the growth inhibition is -38% (inactive) and the condensed nuclei amounted to 4.02%. Also, the growth inhibition under setting [1] was -56.1%.
